# Data from the supplement of paper PMC10849652.
# The full data set covers some 7,900 targets. This sample favours those with a hit. About 0.6% of all pairs of compound and target were hits. Unmarked numbers belong to inactive results.
# Assays:
# Experiment in all cases: log2 fold change, soluble protein after heating vs DMSO (PISA); higher = thermal stabilisation; K562 cells, 10 uM, 30 min; active = over 0.2 and 3.5 SD of the protein, either way, in both replicates (recomputed)
# YWHAB = YWHAB (UniProt P31946)
# Chain of YWHAB (P31946 whole entry, looked up): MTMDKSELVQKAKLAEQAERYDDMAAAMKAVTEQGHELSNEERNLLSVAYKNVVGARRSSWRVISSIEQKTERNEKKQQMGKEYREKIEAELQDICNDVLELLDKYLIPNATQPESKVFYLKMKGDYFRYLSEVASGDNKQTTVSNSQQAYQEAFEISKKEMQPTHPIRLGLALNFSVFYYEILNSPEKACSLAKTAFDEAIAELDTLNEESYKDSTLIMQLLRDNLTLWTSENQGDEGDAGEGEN
# Summary of the method: (§1)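 For each measurement, 10 μM compound was applied for 30 min to K562 cells at 2×10^6 cells/mL. Aliquots were heated for 3 min across 48°C-58°C, pooled, and extracted in PBS with 0.5% NP-40 at 4°C; the supernatant after 21,000xg for 90 min was soluble protein. This was quantified by TMTpro 16plex LC-MS/MS with channel sums equalised, and thermal stability was reported relative to control samples from duplicates, on a log2 fold-change scale.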
# YWHAQ = YWHAQ (UniProt P27348)
# Chain of YWHAQ (P27348 whole entry, looked up): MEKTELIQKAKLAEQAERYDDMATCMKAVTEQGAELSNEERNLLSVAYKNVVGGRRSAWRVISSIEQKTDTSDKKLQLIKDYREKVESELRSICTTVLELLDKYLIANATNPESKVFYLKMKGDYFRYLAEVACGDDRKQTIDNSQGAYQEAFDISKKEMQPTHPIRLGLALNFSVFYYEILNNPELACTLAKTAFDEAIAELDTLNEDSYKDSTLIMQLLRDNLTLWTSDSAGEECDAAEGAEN
# Summary of the method: as §1
# YWHAZ [1] = target: YWHAZ (UniProt P63104)
# Summary of the method: as §1
# YY1 = YY1 (UniProt P25490)
# Summary of the method: as §1
# ZADH2 = ZADH2 (UniProt Q8N4Q0)
# Summary of the method: as §1
# ZBTB17 isoform 2 = ZBTB17 isoform 2 (UniProt Q13105)
# Summary of the method: as §1
# ZBTB21 = ZBTB21 (UniProt Q9ULJ3)
# Chain of ZBTB21 (Q9ULJ3 whole entry, looked up): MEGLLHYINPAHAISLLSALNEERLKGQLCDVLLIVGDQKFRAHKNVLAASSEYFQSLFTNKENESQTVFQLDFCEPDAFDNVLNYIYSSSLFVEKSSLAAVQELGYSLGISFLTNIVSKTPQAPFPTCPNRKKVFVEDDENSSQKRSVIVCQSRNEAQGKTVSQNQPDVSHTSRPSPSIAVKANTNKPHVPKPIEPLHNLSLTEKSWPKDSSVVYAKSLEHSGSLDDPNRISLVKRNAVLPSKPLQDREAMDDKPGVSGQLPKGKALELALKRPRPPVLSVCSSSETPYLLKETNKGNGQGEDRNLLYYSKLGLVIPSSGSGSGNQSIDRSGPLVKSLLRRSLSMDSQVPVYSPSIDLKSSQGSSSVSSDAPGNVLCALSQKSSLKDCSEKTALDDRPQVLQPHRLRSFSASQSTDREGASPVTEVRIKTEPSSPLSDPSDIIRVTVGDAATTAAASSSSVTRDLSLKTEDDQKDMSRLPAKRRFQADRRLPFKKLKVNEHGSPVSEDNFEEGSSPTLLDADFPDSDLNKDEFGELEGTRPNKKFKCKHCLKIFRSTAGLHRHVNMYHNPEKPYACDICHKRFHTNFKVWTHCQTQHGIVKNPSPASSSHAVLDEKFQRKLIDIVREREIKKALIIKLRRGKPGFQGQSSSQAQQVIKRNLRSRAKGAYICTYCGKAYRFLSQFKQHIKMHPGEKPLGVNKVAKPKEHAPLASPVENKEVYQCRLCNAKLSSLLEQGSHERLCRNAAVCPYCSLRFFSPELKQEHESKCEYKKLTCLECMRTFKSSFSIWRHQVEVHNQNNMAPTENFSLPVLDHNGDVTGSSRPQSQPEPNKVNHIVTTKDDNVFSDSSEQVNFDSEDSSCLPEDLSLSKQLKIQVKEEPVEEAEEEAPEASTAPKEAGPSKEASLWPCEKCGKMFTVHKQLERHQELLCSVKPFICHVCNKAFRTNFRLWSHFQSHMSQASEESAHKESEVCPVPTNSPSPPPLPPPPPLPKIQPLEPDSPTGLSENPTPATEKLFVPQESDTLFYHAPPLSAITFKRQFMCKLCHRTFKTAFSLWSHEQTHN
# Summary of the method: as §1
# ZBTB43 = ZBTB43 (UniProt O43298)
# Summary of the method: as §1
# ZC3H18 = ZC3H18 (UniProt Q86VM9)
# Chain of ZC3H18 (Q86VM9 whole entry, looked up): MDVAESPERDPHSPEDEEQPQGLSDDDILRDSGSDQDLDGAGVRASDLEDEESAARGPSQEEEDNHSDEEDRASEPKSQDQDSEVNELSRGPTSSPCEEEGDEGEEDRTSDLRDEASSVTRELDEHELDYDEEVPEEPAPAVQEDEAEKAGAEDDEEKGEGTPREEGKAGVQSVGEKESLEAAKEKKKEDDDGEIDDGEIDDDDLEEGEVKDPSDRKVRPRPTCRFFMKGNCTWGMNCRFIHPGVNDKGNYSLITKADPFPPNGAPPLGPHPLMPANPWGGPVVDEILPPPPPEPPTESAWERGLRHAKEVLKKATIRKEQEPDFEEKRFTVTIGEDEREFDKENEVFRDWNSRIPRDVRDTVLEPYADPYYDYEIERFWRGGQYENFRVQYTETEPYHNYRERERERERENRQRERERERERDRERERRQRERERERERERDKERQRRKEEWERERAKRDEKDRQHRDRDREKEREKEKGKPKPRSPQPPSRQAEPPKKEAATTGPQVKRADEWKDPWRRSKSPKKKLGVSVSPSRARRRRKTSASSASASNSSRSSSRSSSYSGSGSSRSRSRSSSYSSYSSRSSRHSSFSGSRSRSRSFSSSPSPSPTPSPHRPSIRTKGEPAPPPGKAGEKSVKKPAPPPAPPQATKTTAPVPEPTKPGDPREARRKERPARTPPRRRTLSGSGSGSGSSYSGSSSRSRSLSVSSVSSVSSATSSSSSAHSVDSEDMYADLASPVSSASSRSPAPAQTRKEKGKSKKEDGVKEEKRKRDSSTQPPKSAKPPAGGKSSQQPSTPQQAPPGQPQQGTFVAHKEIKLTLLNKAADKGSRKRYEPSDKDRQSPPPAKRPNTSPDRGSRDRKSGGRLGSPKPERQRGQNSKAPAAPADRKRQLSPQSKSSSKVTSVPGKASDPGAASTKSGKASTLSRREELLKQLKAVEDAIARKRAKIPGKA
# Summary of the method: as §1
# ZC3H8 = ZC3H8 (UniProt Q8N5P1)
# Summary of the method: as §1
# ZC3HC1 = ZC3HC1 (UniProt Q86WB0)
# Chain of ZC3HC1 (Q86WB0 whole entry, looked up): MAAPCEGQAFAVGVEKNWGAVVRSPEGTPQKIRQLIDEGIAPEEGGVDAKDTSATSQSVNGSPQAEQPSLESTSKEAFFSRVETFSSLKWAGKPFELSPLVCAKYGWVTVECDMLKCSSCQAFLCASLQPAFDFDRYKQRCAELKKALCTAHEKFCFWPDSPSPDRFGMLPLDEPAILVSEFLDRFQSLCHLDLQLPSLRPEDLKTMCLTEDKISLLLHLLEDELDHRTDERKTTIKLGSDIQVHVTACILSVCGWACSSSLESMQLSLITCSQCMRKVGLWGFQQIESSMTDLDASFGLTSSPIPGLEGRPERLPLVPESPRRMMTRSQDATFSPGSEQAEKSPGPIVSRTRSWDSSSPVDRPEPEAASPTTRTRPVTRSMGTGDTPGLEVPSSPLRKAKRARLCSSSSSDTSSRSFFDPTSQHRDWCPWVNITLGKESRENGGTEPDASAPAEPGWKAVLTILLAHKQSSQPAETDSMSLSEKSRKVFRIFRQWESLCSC
# Summary of the method: as §1
# ZCCHC9 = ZCCHC9 (UniProt Q8N567)
# Summary of the method: as §1
# ZDHHC17 = ZDHHC17 (UniProt Q8IUH5)
# Chain of ZDHHC17 (Q8IUH5 whole entry, looked up): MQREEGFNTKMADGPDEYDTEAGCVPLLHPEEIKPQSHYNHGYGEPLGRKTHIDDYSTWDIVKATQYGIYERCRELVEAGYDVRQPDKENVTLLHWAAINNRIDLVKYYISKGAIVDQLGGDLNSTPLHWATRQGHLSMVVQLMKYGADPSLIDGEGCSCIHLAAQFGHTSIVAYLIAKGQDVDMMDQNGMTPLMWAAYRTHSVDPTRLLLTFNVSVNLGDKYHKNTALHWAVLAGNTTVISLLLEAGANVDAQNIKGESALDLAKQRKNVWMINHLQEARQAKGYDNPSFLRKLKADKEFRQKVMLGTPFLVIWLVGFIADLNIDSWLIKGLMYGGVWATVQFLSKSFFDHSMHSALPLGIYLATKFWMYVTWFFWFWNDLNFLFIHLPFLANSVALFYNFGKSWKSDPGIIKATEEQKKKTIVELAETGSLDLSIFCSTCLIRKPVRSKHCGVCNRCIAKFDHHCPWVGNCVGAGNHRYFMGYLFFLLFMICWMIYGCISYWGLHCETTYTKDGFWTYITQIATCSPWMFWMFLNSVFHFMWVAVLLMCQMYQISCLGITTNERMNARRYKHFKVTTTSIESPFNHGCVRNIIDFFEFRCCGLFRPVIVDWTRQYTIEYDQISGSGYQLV
# Summary of the method: as §1
# ZDHHC20 = ZDHHC20 (UniProt Q5W0Z9)
# Summary of the method: as §1
# ZDHHC5 = ZDHHC5 (UniProt Q9C0B5)
# Summary of the method: as §1
# ZDHHC7 isoform 2 = ZDHHC7 isoform 2 (UniProt Q9NXF8)
# Summary of the method: as §1
# ZCCHC17 = ZCCHC17 (UniProt Q9NP64)
# Summary of the method: as §1
# YWHAZ [2] = target: YWHAZ (UniProt E7ESK7)
# Summary of the method: as §1
# ZDHHC6 = ZDHHC6 (UniProt Q9H6R6)
# Chain of ZDHHC6 (Q9H6R6 whole entry, looked up): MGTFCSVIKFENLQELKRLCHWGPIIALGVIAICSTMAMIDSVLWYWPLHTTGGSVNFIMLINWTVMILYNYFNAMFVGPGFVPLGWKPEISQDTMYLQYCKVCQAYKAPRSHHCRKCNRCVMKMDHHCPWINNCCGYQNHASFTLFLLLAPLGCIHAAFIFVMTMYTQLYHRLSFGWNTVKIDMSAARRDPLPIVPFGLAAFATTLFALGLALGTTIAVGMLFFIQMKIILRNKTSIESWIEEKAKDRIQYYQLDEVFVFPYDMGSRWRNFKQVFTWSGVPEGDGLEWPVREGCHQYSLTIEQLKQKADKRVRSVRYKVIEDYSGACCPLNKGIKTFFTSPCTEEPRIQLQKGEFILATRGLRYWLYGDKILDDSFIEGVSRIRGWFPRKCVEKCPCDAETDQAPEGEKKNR
# Summary of the method: as §1
# ZDHHC8 isoform 3 = ZDHHC8 isoform 3 (UniProt Q9ULC8)
# Chain of ZDHHC8 isoform 3 (Q9ULC8 whole entry, looked up, canonical isoform): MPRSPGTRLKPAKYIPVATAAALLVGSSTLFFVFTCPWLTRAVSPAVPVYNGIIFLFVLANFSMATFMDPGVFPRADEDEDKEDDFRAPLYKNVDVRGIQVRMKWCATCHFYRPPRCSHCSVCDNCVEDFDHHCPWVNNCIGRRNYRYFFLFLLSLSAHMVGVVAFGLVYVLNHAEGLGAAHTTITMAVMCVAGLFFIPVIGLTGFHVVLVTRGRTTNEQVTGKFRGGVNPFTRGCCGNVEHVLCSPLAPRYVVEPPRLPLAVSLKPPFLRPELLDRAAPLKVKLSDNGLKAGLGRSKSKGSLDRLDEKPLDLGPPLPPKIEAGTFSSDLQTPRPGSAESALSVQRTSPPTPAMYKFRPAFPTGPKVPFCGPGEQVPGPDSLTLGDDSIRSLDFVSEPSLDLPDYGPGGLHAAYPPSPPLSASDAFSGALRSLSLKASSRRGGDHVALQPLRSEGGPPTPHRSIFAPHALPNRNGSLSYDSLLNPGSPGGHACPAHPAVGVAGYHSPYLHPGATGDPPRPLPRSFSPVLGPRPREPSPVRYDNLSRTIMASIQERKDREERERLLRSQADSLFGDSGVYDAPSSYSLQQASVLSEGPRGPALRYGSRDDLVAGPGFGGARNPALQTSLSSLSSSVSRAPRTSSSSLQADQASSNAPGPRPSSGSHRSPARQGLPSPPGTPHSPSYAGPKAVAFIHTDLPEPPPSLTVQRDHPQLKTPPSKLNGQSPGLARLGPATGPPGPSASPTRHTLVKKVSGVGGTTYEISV
# Summary of the method: as §1
Compound,log2 fold change (YWHAB),log2 fold change (YWHAQ),log2 fold change (YWHAZ [1]),log2 fold change (YY1),log2 fold change (ZADH2),log2 fold change (ZBTB17 isoform 2),log2 fold change (ZBTB21),log2 fold change (ZBTB43),log2 fold change (ZC3H18),log2 fold change (ZC3H8),log2 fold change (ZC3HC1),log2 fold change (ZCCHC9),log2 fold change (ZDHHC17),log2 fold change (ZDHHC20),log2 fold change (ZDHHC5),log2 fold change (ZDHHC7 isoform 2),log2 fold change (ZCCHC17),log2 fold change (YWHAZ [2]),log2 fold change (ZDHHC6),log2 fold change (ZDHHC8 isoform 3)
CC(C)c1cnn2c(NCc3ccccc3)cc(NCCCCCCN)nc12,0.014,-0.026,0.052,-0.24 (active),-0.019,0.054,-0.027,0.138,-0.122,0.177,-0.151,0.004,-0.061,-0.229,0.007,-0.008,,,,
Nc1ccccc1NC(=O)c1ccc(CNC(=O)OCc2cccnc2)cc1 [entinostat],-0.042,0.116,0.032,0.053,-0.04,-0.14,-0.074,-0.091,0.021,-0.141,0.1,-0.112,-0.047,0.045,-0.034,,0.081,,,
O=C(CCCCCCNC(=O)c1cnc(N(c2ccccc2)c2ccccc2Cl)nc1)NO [citarinostat],0.001,0.02,-0.013,0.121,0.106,,,-0.173,0.028,-0.059,0.125,-0.161,-0.17,-0.028,-0.022,-0.037,,-0.053,0.149,
CN1CCN(c2nc(C3=C(c4c[nH]c5ccccc45)C(=O)NC3=O)c3ccccc3n2)CC1 [sotrastaurin],0.031,-0.043,-0.01,-0.092,-0.015,0.03,0.022,0.027,-0.11,0.025,-0.178,0.243,0.099,0.015,-0.069,,-0.095,,,
Cc1ncc(-c2ccnc(Nc3ccc(S(C)(=O)=O)cc3)n2)n1C(C)C,0,-0.026,-0.003,-0.207,0.066,,0.061,0.16,-0.162,0.036,-0.01,0.005,-0.022,0.022,-0.009,0.059,,,,-0.014
NCC(=O)Nc1ccc(-n2nc(C(F)(F)F)cc2-c2ccc3c(ccc4ccccc43)c2)cc1,-0.007,0.457,0.084,-0.009,0.017,,-0.042,0,-0.012,0.036,-0.076,-0.013,0.012,0.093,-0.005,-0.056,-0.137,,,
CCn1cc(-c2ccnc3[nH]c(-c4cccc(CN(C)C)c4)cc23)c(-c2ccc(NC(=O)N(C)C)cc2)n1,0.014,0.143,-0.042,0.002,0.13,,-0.073,0.028,0.068,0.092,-0.125,0.201,-0.018,-0.016,-0.002,-0.363,,,-0.292,
COc1cc2ncnc(Nc3ccc(F)c(Cl)c3)c2cc1OCCCN1CCOCC1 [gefitinib],-0.001,0.007,0.005,-0.076,-0.029,,-0.125,0.025,-0.033,0.021,0.004,-0.062,0.04,-0.067,0.031,0.062,,,,0.023
CS(=O)(=O)N1CCN(Cc2cc3nc(-c4cccc5[nH]ncc45)nc(N4CCOCC4)c3s2)CC1 [pictilisib],0.002,-0.142,-0.037,-0.021,0.14,,-0.035,0.027,-0.019,-0.007,-0.003,-0.004,0.021,0.066,0.047,0.089,,,-0.044,
CCN(CC)Cc1ccc2cc(COC(=O)Nc3ccc(C(=O)NO)cc3)ccc2c1 [givinostat],-0.026,-0.039,-0.001,0.02,-0.066,-0.011,-0.045,-0.006,0.106,-0.106,0.031,0.038,0.113,-0.167,-0.001,0.011,,,,
CC[C@H](C)n1cc(C)c2c(C(=O)NCc3c(C)cc(C)[nH]c3=O)cc(-c3ccc(N4CCNCC4)nc3)cc21,0.009,0.072,0.008,0.061,0.526 (active),,0.059,-0.187,0.032,-0.012,0.164,0.013,-0.022,-0.046,-0.052,-0.099,,,,-0.064
CN(C)CC(=O)Nc1ccc2[nH]c(=O)c3ccccc3c2c1,-0.033,0.16,0.009,-0.047,0.02,,0.018,-0.07,-0.039,-0.047,0.089,-0.125,-0.005,-0.026,-0.032,0.057,-0.059,,,
